# Measurements taken from PMC11006913.
# Substitutions are numbered along the chain they refer to.
# Key:
# Test in all cases: PBM; 200 nM protein, PBS
# Conditions in all cases: dsDNA, one strand shown
# ALX1 [1] = molecular target: ALX1 (Homo sapiens, UniProt Q15699 118-204, L144V)
# ALX3 [2] = molecular target: ALX3 (Homo sapiens, UniProt O95076 139-225, N203Q)
# ALX1 [3] = molecular target: ALX1 (Homo sapiens, UniProt Q15699 118-204, L144R)
# ALX3 [4] = molecular target: ALX3 (Homo sapiens, UniProt O95076 139-225)
# Sequence of ALX3 (Homo sapiens, UniProt O95076 139-225) (O95076 139-225): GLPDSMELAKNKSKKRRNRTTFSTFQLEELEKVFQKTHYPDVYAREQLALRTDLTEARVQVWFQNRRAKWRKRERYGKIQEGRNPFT
# ALX3 [5] = molecular target: ALX3 (Homo sapiens, UniProt O95076 139-225, L168Q)
# Sequence of ALX3 (Homo sapiens, UniProt O95076 139-225, L168Q) (O95076 139-225 L168Q): as the sequence (O95076 139-225) above, with L30Q counted along it
# ALX3 [6] = molecular target: ALX3 (Homo sapiens, UniProt O95076 139-225, L168V)
# Sequence of ALX3 (Homo sapiens, UniProt O95076 139-225, L168V) (O95076 139-225 L168V): as the sequence (O95076 139-225) above, with L30V counted along it
# NKX2-6 [7] = molecular target: T1, NKX2-6 (Homo sapiens, UniProt A6NCS4 118-204)
# T1 sequence: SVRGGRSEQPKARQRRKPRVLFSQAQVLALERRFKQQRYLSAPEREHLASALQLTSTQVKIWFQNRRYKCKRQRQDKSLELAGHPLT
# NKX2-6 [8] = molecular target: T2, NKX2-6 (Homo sapiens, UniProt A6NCS4 118-204, F151L)
# T2 sequence: T1 sequence with F34L
# MSX2 [9] = molecular target: MSX2 (Homo sapiens, UniProt P35548 130-214)
# Sequence of MSX2 (Homo sapiens, UniProt P35548 130-214) (P35548 130-214): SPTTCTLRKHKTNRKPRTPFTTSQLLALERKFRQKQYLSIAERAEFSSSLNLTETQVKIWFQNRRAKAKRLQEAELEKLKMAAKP
# MSX2 [10] = molecular target: MSX2 (Homo sapiens, UniProt P35548 130-214, F161Y)
# Sequence of MSX2 (Homo sapiens, UniProt P35548 130-214, F161Y) (P35548 130-214 F161Y): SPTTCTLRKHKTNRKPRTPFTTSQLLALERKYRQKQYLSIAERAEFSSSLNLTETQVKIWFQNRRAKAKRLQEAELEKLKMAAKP
# PROP1 [11] = molecular target: PROP1 (Homo sapiens, UniProt O75360 56-141)
# Sequence of PROP1 (Homo sapiens, UniProt O75360 56-141) (O75360 56-141): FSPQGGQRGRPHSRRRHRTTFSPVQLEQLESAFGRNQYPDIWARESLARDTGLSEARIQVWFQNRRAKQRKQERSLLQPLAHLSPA
# PROP1 [12] = molecular target: PROP1 (Homo sapiens, UniProt O75360 56-141, R99H)
# Sequence of PROP1 (Homo sapiens, UniProt O75360 56-141, R99H) (O75360 56-141 R99H): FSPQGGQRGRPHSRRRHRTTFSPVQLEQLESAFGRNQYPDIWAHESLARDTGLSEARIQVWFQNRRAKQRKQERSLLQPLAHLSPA
# PROP1 [13] = molecular target: PROP1 (Homo sapiens, UniProt O75360 56-141, F88S)
# Sequence of PROP1 (Homo sapiens, UniProt O75360 56-141, F88S) (O75360 56-141 F88S): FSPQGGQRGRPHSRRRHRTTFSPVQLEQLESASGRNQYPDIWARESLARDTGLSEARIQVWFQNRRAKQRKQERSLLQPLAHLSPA
# NKX3-2 [14] = molecular target: NKX3-2 (Homo sapiens, UniProt P78367 192-278, P234S)
# Sequence of NKX3-2 (Homo sapiens, UniProt P78367 192-278, P234S) (P78367 192-278 P234S): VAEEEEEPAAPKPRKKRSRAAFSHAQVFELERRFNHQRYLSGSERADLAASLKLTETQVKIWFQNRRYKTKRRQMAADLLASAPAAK
# NKX3-2 [15] = molecular target: NKX3-2 (Homo sapiens, UniProt P78367 192-278)
# Sequence of NKX3-2 (Homo sapiens, UniProt P78367 192-278) (P78367 192-278): as the sequence (P78367 192-278 P234S) above, with S43P counted along it
# CRX = CRX (Homo sapiens, UniProt O43186 26-111, R41L)
# Sequence of CRX (O43186 26-111 R41L): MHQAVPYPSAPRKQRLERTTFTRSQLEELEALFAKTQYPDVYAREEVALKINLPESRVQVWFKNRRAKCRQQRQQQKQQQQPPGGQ
# HOXA4 = HOXA4 (Homo sapiens, UniProt Q00056 201-287, W262F)
# Sequence of HOXA4 (Q00056 201-287 W262F): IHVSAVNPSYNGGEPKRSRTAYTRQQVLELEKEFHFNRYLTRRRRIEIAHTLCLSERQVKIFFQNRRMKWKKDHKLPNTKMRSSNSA
# VAX1 = VAX1 (Homo sapiens, UniProt Q5SQQ9 86-172, K157R)
# Sequence of VAX1 (Q5SQQ9 86-172 K157R): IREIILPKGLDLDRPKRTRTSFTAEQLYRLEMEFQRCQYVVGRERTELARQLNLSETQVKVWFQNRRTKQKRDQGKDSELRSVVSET
# ALX4 [16] = molecular target: ALX4 (Homo sapiens, UniProt Q9H161 200-286)
# Sequence of ALX4 (Homo sapiens, UniProt Q9H161 200-286) (Q9H161 200-286): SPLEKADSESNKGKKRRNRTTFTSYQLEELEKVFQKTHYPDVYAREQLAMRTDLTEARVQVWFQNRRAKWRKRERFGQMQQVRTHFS
# ALX4 [17] = molecular target: ALX4 (Homo sapiens, UniProt Q9H161 200-286, Q225E)
# Sequence of ALX4 (Homo sapiens, UniProt Q9H161 200-286, Q225E) (Q9H161 200-286 Q225E): as the sequence (Q9H161 200-286) above, with Q26E counted along it
# PRRX1 [18] = molecular target: PRRX1 (Homo sapiens, UniProt P54821 80-166, F113S)
# Sequence of PRRX1 (Homo sapiens, UniProt P54821 80-166, F113S) (P54821 80-166 F113S): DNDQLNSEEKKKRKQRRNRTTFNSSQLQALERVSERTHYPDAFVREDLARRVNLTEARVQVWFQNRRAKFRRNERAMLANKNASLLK
# PRRX1 [19] = molecular target: PRRX1 (Homo sapiens, UniProt P54821 80-166)
# Sequence of PRRX1 (Homo sapiens, UniProt P54821 80-166) (P54821 80-166): as the sequence (P54821 80-166 F113S) above, with S34F counted along it
# HOXB6 [20] = molecular target: HOXB6 (Homo sapiens, UniProt P17509 132-218, K202E)
# Sequence of HOXB6 (Homo sapiens, UniProt P17509 132-218, K202E) (P17509 132-218 K202E): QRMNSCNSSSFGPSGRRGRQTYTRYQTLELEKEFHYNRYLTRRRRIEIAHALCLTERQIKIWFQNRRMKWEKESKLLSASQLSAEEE
# HOXB6 [21] = molecular target: HOXB6 (Homo sapiens, UniProt P17509 132-218)
# Sequence of HOXB6 (Homo sapiens, UniProt P17509 132-218) (P17509 132-218): as the sequence (P17509 132-218 K202E) above, with E71K counted along it
# NKX2-6 [22] = molecular target: T3, NKX2-6 (Homo sapiens, UniProt A6NCS4 118-204, R150C)
# T3 sequence: T1 sequence with R33C
# MSX2 [23] = molecular target: MSX2 (Homo sapiens, UniProt P35548 130-214, R199I)
# Sequence of MSX2 (Homo sapiens, UniProt P35548 130-214, R199I) (P35548 130-214 R199I): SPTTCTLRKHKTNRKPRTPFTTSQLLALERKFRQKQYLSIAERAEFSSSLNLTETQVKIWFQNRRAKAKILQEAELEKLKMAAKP
# ALX3 [24] = molecular target: ALX3 (Homo sapiens, UniProt O95076 139-225, N203S)
# Sequence of ALX3 (Homo sapiens, UniProt O95076 139-225, N203S) (O95076 139-225 N203S): as the sequence (O95076 139-225) above, with N65S counted along it
# Sequence of ALX3 (Homo sapiens, UniProt O95076 139-225, N203Q) (O95076 139-225 N203Q): as the sequence (O95076 139-225) above, with N65Q counted along it
# Sequence of ALX1 (Homo sapiens, UniProt Q15699 118-204, L144V) (Q15699 118-204 L144V): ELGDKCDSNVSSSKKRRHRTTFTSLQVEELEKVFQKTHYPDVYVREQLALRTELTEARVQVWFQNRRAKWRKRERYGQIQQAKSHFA
# Sequence of ALX1 (Homo sapiens, UniProt Q15699 118-204, L144R) (Q15699 118-204 L144R): as the sequence (Q15699 118-204 L144V) above, with V27R counted along it
sequence,measurement,setting,value
AAATTAAC,binding signal,ALX1 [1],"11.4 upbm affinity estimate (log intensity, higher = more binding, comparable within an allelic series)"
same,binding signal,ALX3 [2],"8.36 upbm affinity estimate (log intensity, higher = more binding, comparable within an allelic series)"
same,binding signal,ALX1 [3],"11.1 upbm affinity estimate (log intensity, higher = more binding, comparable within an allelic series)"
same,binding signal,ALX3 [4],"12.2 upbm affinity estimate (log intensity, higher = more binding, comparable within an allelic series)"
same,binding signal,ALX3 [5],"10.3 upbm affinity estimate (log intensity, higher = more binding, comparable within an allelic series)"
same,binding signal,ALX3 [6],"9.64 upbm affinity estimate (log intensity, higher = more binding, comparable within an allelic series)"
CGAAGGCC,binding signal,NKX2-6 [7],"9.35 upbm affinity estimate (log intensity, higher = more binding, comparable within an allelic series)"
same,binding signal,NKX2-6 [8],"9.28 upbm affinity estimate (log intensity, higher = more binding, comparable within an allelic series)"
TACTTAGA,binding signal,MSX2 [9],"11.1 upbm affinity estimate (log intensity, higher = more binding, comparable within an allelic series)"
same,binding signal,MSX2 [10],"10.9 upbm affinity estimate (log intensity, higher = more binding, comparable within an allelic series)"
CTCGGCCA,binding signal,PROP1 [11],"6.9 upbm affinity estimate (log intensity, higher = more binding, comparable within an allelic series)"
same,binding signal,PROP1 [12],"6.67 upbm affinity estimate (log intensity, higher = more binding, comparable within an allelic series)"
same,binding signal,PROP1 [13],"6.71 upbm affinity estimate (log intensity, higher = more binding, comparable within an allelic series)"
AAGTACCG,binding signal,NKX3-2 [14],"12.4 upbm affinity estimate (log intensity, higher = more binding, comparable within an allelic series)"
same,binding signal,NKX3-2 [15],"12.5 upbm affinity estimate (log intensity, higher = more binding, comparable within an allelic series)"
TATTAAGA,binding signal,CRX,"10.6 upbm affinity estimate (log intensity, higher = more binding, comparable within an allelic series)"
CATTAACA,binding signal,HOXA4,"11.5 upbm affinity estimate (log intensity, higher = more binding, comparable within an allelic series)"
CCGGGGAA,binding signal,VAX1,"7.27 upbm affinity estimate (log intensity, higher = more binding, comparable within an allelic series)"
CGTCCGCC,binding signal,VAX1,"7.05 upbm affinity estimate (log intensity, higher = more binding, comparable within an allelic series)"
CAGTCGCC,binding signal,ALX4 [16],"8.23 upbm affinity estimate (log intensity, higher = more binding, comparable within an allelic series)"
same,binding signal,ALX4 [17],"8.19 upbm affinity estimate (log intensity, higher = more binding, comparable within an allelic series)"
AGAGCCTC,binding signal,ALX4 [16],"7.96 upbm affinity estimate (log intensity, higher = more binding, comparable within an allelic series)"
same,binding signal,ALX4 [17],"7.95 upbm affinity estimate (log intensity, higher = more binding, comparable within an allelic series)"
CTCGGGTC,binding signal,ALX4 [16],"8.18 upbm affinity estimate (log intensity, higher = more binding, comparable within an allelic series)"
same,binding signal,ALX4 [17],"8.25 upbm affinity estimate (log intensity, higher = more binding, comparable within an allelic series)"
GTCGGCGA,binding signal,ALX4 [16],"8.22 upbm affinity estimate (log intensity, higher = more binding, comparable within an allelic series)"
same,binding signal,PRRX1 [18],"9.28 upbm affinity estimate (log intensity, higher = more binding, comparable within an allelic series)"
same,binding signal,ALX4 [17],"8.22 upbm affinity estimate (log intensity, higher = more binding, comparable within an allelic series)"
same,binding signal,PRRX1 [19],"9.44 upbm affinity estimate (log intensity, higher = more binding, comparable within an allelic series)"
GACGCGGC,binding signal,ALX4 [16],"8.04 upbm affinity estimate (log intensity, higher = more binding, comparable within an allelic series)"
same,binding signal,ALX4 [17],"8.07 upbm affinity estimate (log intensity, higher = more binding, comparable within an allelic series)"
CATCAATC,binding signal,ALX4 [16],"10.6 upbm affinity estimate (log intensity, higher = more binding, comparable within an allelic series)"
same,binding signal,HOXB6 [20],"9.69 upbm affinity estimate (log intensity, higher = more binding, comparable within an allelic series)"
same,binding signal,HOXB6 [21],"10.5 upbm affinity estimate (log intensity, higher = more binding, comparable within an allelic series)"
GAGCACCC,binding signal,ALX4 [16],"7.99 upbm affinity estimate (log intensity, higher = more binding, comparable within an allelic series)"
same,binding signal,PRRX1 [18],"9.2 upbm affinity estimate (log intensity, higher = more binding, comparable within an allelic series)"
same,binding signal,ALX4 [17],"8.37 upbm affinity estimate (log intensity, higher = more binding, comparable within an allelic series)"
same,binding signal,PRRX1 [19],"9.01 upbm affinity estimate (log intensity, higher = more binding, comparable within an allelic series)"
AAGCCGGC,binding signal,ALX4 [16],"7.99 upbm affinity estimate (log intensity, higher = more binding, comparable within an allelic series)"
same,binding signal,ALX4 [17],"8.26 upbm affinity estimate (log intensity, higher = more binding, comparable within an allelic series)"
CGACATCC,binding signal,ALX4 [16],"7.95 upbm affinity estimate (log intensity, higher = more binding, comparable within an allelic series)"
same,binding signal,ALX4 [17],"8.23 upbm affinity estimate (log intensity, higher = more binding, comparable within an allelic series)"
CGATATAA,binding signal,ALX4 [16],"10.2 upbm affinity estimate (log intensity, higher = more binding, comparable within an allelic series)"
same,binding signal,ALX4 [17],"9.67 upbm affinity estimate (log intensity, higher = more binding, comparable within an allelic series)"
CCCTTCCA,binding signal,ALX4 [16],"8.25 upbm affinity estimate (log intensity, higher = more binding, comparable within an allelic series)"
same,binding signal,ALX4 [17],"8.35 upbm affinity estimate (log intensity, higher = more binding, comparable within an allelic series)"
ACCTCCTC,binding signal,ALX4 [16],"8.28 upbm affinity estimate (log intensity, higher = more binding, comparable within an allelic series)"
same,binding signal,ALX4 [17],"8.12 upbm affinity estimate (log intensity, higher = more binding, comparable within an allelic series)"
AGCCGTGC,binding signal,ALX4 [16],"7.92 upbm affinity estimate (log intensity, higher = more binding, comparable within an allelic series)"
same,binding signal,ALX4 [17],"8.07 upbm affinity estimate (log intensity, higher = more binding, comparable within an allelic series)"
CCACCGGC,binding signal,ALX4 [16],"8.04 upbm affinity estimate (log intensity, higher = more binding, comparable within an allelic series)"
same,binding signal,HOXB6 [20],"8.97 upbm affinity estimate (log intensity, higher = more binding, comparable within an allelic series)"
same,binding signal,ALX4 [17],"7.94 upbm affinity estimate (log intensity, higher = more binding, comparable within an allelic series)"
same,binding signal,NKX2-6 [22],"9.32 upbm affinity estimate (log intensity, higher = more binding, comparable within an allelic series)"
same,binding signal,MSX2 [23],"9.39 upbm affinity estimate (log intensity, higher = more binding, comparable within an allelic series)"
same,binding signal,ALX3 [2],"7.68 upbm affinity estimate (log intensity, higher = more binding, comparable within an allelic series)"
same,binding signal,MSX2 [9],"9.41 upbm affinity estimate (log intensity, higher = more binding, comparable within an allelic series)"
same,binding signal,ALX3 [4],"7.64 upbm affinity estimate (log intensity, higher = more binding, comparable within an allelic series)"
same,binding signal,ALX3 [5],"7.76 upbm affinity estimate (log intensity, higher = more binding, comparable within an allelic series)"
same,binding signal,ALX3 [6],"7.67 upbm affinity estimate (log intensity, higher = more binding, comparable within an allelic series)"
same,binding signal,MSX2 [10],"9.32 upbm affinity estimate (log intensity, higher = more binding, comparable within an allelic series)"
same,binding signal,ALX3 [24],"7.64 upbm affinity estimate (log intensity, higher = more binding, comparable within an allelic series)"
same,binding signal,HOXB6 [21],"8.83 upbm affinity estimate (log intensity, higher = more binding, comparable within an allelic series)"
GAGGGAGC,binding signal,ALX4 [16],"8.04 upbm affinity estimate (log intensity, higher = more binding, comparable within an allelic series)"
same,binding signal,ALX4 [17],"8.01 upbm affinity estimate (log intensity, higher = more binding, comparable within an allelic series)"
CCCTCACG,binding signal,ALX4 [16],"8.1 upbm affinity estimate (log intensity, higher = more binding, comparable within an allelic series)"
same,binding signal,ALX4 [17],"8.28 upbm affinity estimate (log intensity, higher = more binding, comparable within an allelic series)"
CCTCAGGC,binding signal,ALX4 [16],"8.2 upbm affinity estimate (log intensity, higher = more binding, comparable within an allelic series)"
same,binding signal,ALX4 [17],"8.19 upbm affinity estimate (log intensity, higher = more binding, comparable within an allelic series)"
TCGGCCGA,binding signal,ALX4 [16],"7.94 upbm affinity estimate (log intensity, higher = more binding, comparable within an allelic series)"
same,binding signal,ALX4 [17],"8.39 upbm affinity estimate (log intensity, higher = more binding, comparable within an allelic series)"
GTAAAATA,binding signal,ALX4 [16],"10.2 upbm affinity estimate (log intensity, higher = more binding, comparable within an allelic series)"
same,binding signal,ALX4 [17],"9.6 upbm affinity estimate (log intensity, higher = more binding, comparable within an allelic series)"
ATTTTCTC,binding signal,ALX4 [16],"10.1 upbm affinity estimate (log intensity, higher = more binding, comparable within an allelic series)"
same,binding signal,ALX4 [17],"9.45 upbm affinity estimate (log intensity, higher = more binding, comparable within an allelic series)"
ATAATACA,binding signal,ALX4 [16],"11.1 upbm affinity estimate (log intensity, higher = more binding, comparable within an allelic series)"
same,binding signal,ALX4 [17],"10.4 upbm affinity estimate (log intensity, higher = more binding, comparable within an allelic series)"
ATATGTAA,binding signal,ALX4 [16],"10.2 upbm affinity estimate (log intensity, higher = more binding, comparable within an allelic series)"
same,binding signal,ALX4 [17],"9.63 upbm affinity estimate (log intensity, higher = more binding, comparable within an allelic series)"
ATGATAAA,binding signal,ALX4 [16],"10.4 upbm affinity estimate (log intensity, higher = more binding, comparable within an allelic series)"
same,binding signal,ALX4 [17],"9.81 upbm affinity estimate (log intensity, higher = more binding, comparable within an allelic series)"
GGGTGACC,binding signal,ALX4 [16],"8.07 upbm affinity estimate (log intensity, higher = more binding, comparable within an allelic series)"
same,binding signal,ALX4 [17],"8.31 upbm affinity estimate (log intensity, higher = more binding, comparable within an allelic series)"
CTTCCCGC,binding signal,ALX4 [16],"8.12 upbm affinity estimate (log intensity, higher = more binding, comparable within an allelic series)"
same,binding signal,HOXB6 [20],"9.12 upbm affinity estimate (log intensity, higher = more binding, comparable within an allelic series)"
same,binding signal,ALX4 [17],"8.22 upbm affinity estimate (log intensity, higher = more binding, comparable within an allelic series)"
same,binding signal,HOXB6 [21],"9.02 upbm affinity estimate (log intensity, higher = more binding, comparable within an allelic series)"
AACGACAT,binding signal,ALX4 [16],"9.98 upbm affinity estimate (log intensity, higher = more binding, comparable within an allelic series)"
same,binding signal,ALX4 [17],"9.4 upbm affinity estimate (log intensity, higher = more binding, comparable within an allelic series)"
TCCGATAA,binding signal,ALX4 [16],"10.1 upbm affinity estimate (log intensity, higher = more binding, comparable within an allelic series)"
same,binding signal,ALX4 [17],"9.41 upbm affinity estimate (log intensity, higher = more binding, comparable within an allelic series)"
CCTCGAAC,binding signal,ALX4 [16],"8.02 upbm affinity estimate (log intensity, higher = more binding, comparable within an allelic series)"
same,binding signal,PRRX1 [18],"9.46 upbm affinity estimate (log intensity, higher = more binding, comparable within an allelic series)"
same,binding signal,ALX4 [17],"8.29 upbm affinity estimate (log intensity, higher = more binding, comparable within an allelic series)"
same,binding signal,PRRX1 [19],"9.07 upbm affinity estimate (log intensity, higher = more binding, comparable within an allelic series)"
GAGAGGCA,binding signal,ALX4 [16],"8.02 upbm affinity estimate (log intensity, higher = more binding, comparable within an allelic series)"
same,binding signal,ALX4 [17],"8.16 upbm affinity estimate (log intensity, higher = more binding, comparable within an allelic series)"
